The list is not random: actives were taken first. Their share in the collection is about 0.53%.
PKM2 act = qHTS Assay for Activators of Human Muscle isoform 2 Pyruvate Kinase | Pyruvate kinase PKM (Homo sapiens), P14618 | purified PKM2, Kinase-Glo ATP luminescence, activation; response scale: 0% is enzyme alone, no compound | Potency, µM (top dose mostly 57.5 µM), for inactives: at the top dose activation, usual class: activators | 260,000 tested, 0.34% active; further: potency means the concentration at half of the fitted maximal effect; on the % scale 0 is the no-effect control and ±100 the full control effect; nearly all actives have a fitted effect of over 55% in size
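hPK-M2, >95% pure; 0.1 mM ADP / 0.5 mM PEP final; imidazole pH7.2 buffer w/ 7 mM MgCl2, 50 mM KCl; 1 h RT; Kinase-Glo lum. Intermediate enzyme activity for dual inhibitor/activator qHTS.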
IL2 activator = qHTS of IL-2 Activators. IL-2 activation reporter assay, cell-based qHTS; stimulated with anti-CD3/CD4/CD28 beads; in transgenic mouse T cells. activation, % (series mostly up to about 46 µM). 360,000 tested, 0.065% active. AID 652025, 2013; in the data active means activation above about 50%; inconclusive means mostly about 30% to 49%; further: 0% is about no effect
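Readout: EGFP and DsRed signals by fluorescent plate cytometry. Unstimulated transgenic mouse T cells received compound 60 min before antibody-bead stimulation, then incubated 18 h at 37 degrees C.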
Vif-APOBEC3F blk = qHTS for Inhibitors of Vif-A3F Interactions: qHTS | AID 602313, 2012 | HeLa A3F-eYFP + Vif (tagged APOBEC3F with the HIV-1 protein that degrades it), YFP fluorescence increase | Potency, µM (doses to about 46.1 µM), for the others: top-dose activity, negative = active | 390,000 tested, 0.2% active; further: potency means the concentration at half of the fitted maximal effect; % of control where 0% means no effect; nearly all actives have a fitted effect of over 65% in size
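HeLa cells stably expressing A3F-eYFP plus Vif, plated and incubated overnight at 37 deg C, then exposed to compounds overnight at 37 deg C. Blocked degradation read as raised yellow fluorescence (Ex 488/Em 500-530).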
Vif-APOBEC3G blk = qHTS for Inhibitors of Vif-A3G Interactions: qHTS; DNA dC->dU-editing enzyme APOBEC-3G (Homo sapiens), Q9HC16; 410,000 tested, 0.076% active; AID 602310, 2012; HeLa A3G-eYFP + Vif (tagged APOBEC3G with the HIV-1 protein that degrades it), YFP fluorescence, overnight; Potency, µM (series often up to 46.1 µM), for the others: at the top dose activity, negative = active, hits mostly inhibitors; further: potency means the concentration at half of the fitted maximal effect; on the % scale 0 is the no-effect control and ±100 the full control effect; nearly all actives have a fitted effect of over 60% in size
Target sequence (Q9HC16 whole entry, looked up): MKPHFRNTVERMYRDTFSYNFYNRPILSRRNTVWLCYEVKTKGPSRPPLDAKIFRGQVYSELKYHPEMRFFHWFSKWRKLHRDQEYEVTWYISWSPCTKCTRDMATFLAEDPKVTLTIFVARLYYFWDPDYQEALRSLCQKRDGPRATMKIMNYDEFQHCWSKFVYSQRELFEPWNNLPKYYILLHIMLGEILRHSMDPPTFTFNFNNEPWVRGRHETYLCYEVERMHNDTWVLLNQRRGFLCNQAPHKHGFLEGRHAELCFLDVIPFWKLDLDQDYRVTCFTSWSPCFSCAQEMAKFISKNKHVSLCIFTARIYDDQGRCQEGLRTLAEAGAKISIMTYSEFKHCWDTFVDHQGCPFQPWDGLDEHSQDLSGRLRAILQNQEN
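HeLa cells stably expressing Vif and C-terminally eYFP-tagged A3G, seeded overnight at 37 deg C, then exposed to compound by pintool overnight at 37 deg C. Rise in yellow fluorescence (Ex 488/Em 500-530, Acumen) marks blocked Vif-driven A3G degradation.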
HeLa tox = Secondary assay for Activators of Human Pyruvate Kinase M2 isoform - Cell Titer Glo cytotoxicity assay. shares compounds with PKM2 act. HeLa viability, CellTiter-Glo ATP luminescence, 24 h. activity change, negative = cytotoxicity, % at 57.5 µM. 230 tested, under 10 active. AID 1898, 2009; further: % of control where 0% means no effect
* hit, by the source's call; ? = inconclusive; · = no result given. Unless noted, the call rests on the fitted dose curve; in most records, active means well fitted curve in the direction sought with a large enough effect; inconclusive means small, poorly fitted or top-dose-only effect, or another doubt; inactive means no such curve, though single readings can be large; an effect the other way counts as inactive or inconclusive.

SMILES	PKM2 act	IL2 activator	Vif-APOBEC3F blk	Vif-APOBEC3G blk	HeLa tox
N#Cc1ccccc1OCC(=O)Nc1nnc(C2CC2)s1	·	0	-2%	0%	·
Cc1ccc2onc(CNC(=O)N3CCN(c4cc(Cl)ccc4C)CC3)c2c1	·	·	1%	-2%	·
COc1ccc(C(=O)NCCN2C(=O)S/C(=C\c3cccnc3)C2=O)cc1[N+](=O)[O-]	3.5µM*	0	10%	-1%	-9
Cc1nn2c(=O)cc(COC(=O)c3ccco3)nc2s1	·	·	4%	1%	·
O=S(=O)(c1ccc2c(c1)OCO2)N1CCN(S(=O)(=O)c2c(F)cccc2F)CC1	·	·	·	·	?
Cc1cc2c(s1)c1cnn(Cc3ccc(F)cc3F)c(=O)c1n2C	·	·	·	·	5
Cc1cc(NC(=O)c2ccc(Br)o2)cc(-c2nc3ccccc3o2)c1O	·	·	-1%	1%	·
CC(C)Sc1nc2c([nH]1)c(=N)ncn2Cc1ccccc1	14µM*	1	-6%	3%	-1
Cc1cc[n+](CC#N)cc1	·	·	·	1%	·
c1ccc(-c2nn3c(Cn4cnc5ccccc54)nnc3s2)cc1	3.2µM*	-1	2%	-3%	2
Nc1nc(-c2ccccc2)cn1N	28µM*	0	-2%	-8%	·
CCCN1C(=O)S/C(=C/c2ccc(N3CCOCC3)o2)C1=O	1µM*	23	?	?	0
CCOc1cc(-c2noc(CCC(=O)Nc3cccnc3)n2)ccc1OC	1.4µM*	0	4%	0%	-4
Cc1ccc(NS(=O)(=O)c2cc3c4c(cccc4c2)C(=O)NC3=O)cc1C	4µM*	-1	-21%	-9%	?
CC(=O)N1N=C(c2ccncc2)CC1c1ccccc1O (stereo unspecified)	4.5µM*	1	-6%	-4%	-4
COc1cccc(NC(=O)CSc2nc(=O)[nH]c3c2CCCC3)c1	·	·	0%	9%	·
CC(=O)c1cc(-c2ccc(F)cc2)n(CC(=O)NC(C)c2ccccc2)c1C (stereo unspecified)	·	·	4%	-2%	·
Cc1ccc(C)c2[nH]c(=O)c(CN(Cc3ccco3)C(=O)Nc3ccccc3)cc12	7.9µM*	-1	0%	0%	?
O=C(c1ccc2c(c1)OCCO2)N1CCN(S(=O)(=O)c2c(F)cccc2F)CC1	·	1	2%	6%	?
CCOc1ccc(CNC(=O)C2Cc3cc(S(=O)(=O)N4CCCCCC4)ccc3N2C(C)=O)cc1 (stereo unspecified)	·	·	-11%	-3%	·
COc1cc2cc(C#N)c(SCC(=O)Nc3cc(C)on3)nc2cc1OC	0.22µM*	-1	-14%	-3%	-5
Cc1ccccc1-c1nnn(CC(=O)N2CCN(S(=O)(=O)c3ccc(Cl)cc3)CC2)n1	?	0	7%	2%	·
Cc1cccc(NC(=S)N/N=C/c2ccc([N+](=O)[O-])s2)c1	0%	-2	0%	?	·
Cc1cc2c(s1)c1cnn(Cc3ccc(S(C)(=O)=O)cc3)c(=O)c1n2C	·	·	·	·	-15
Cc1ccc2oc(C(=O)N(C)Cc3ccc(C)o3)c(C)c2c1	6.3µM*	-4	-11%	-8%	2
SMILES	PKM2 act	IL2 activator	Vif-APOBEC3F blk	Vif-APOBEC3G blk	HeLa tox
COc1ccc(-c2noc(-c3ccc(NCc4ccco4)c([N+](=O)[O-])c3)n2)cc1OC	·	·	1%	5%	·
Cc1cc2c(s1)c1cnn(Cc3ccccc3)c(=O)c1n2C	·	·	·	·	3
O=S(=O)(Nc1ccc2ccccc2n1)c1ccc2c(c1)CCO2	11µM*	0	7%	1%	·
COc1ccc(CNC(=O)Cn2c(=O)c3cccn3c3ccccc32)cc1	·	·	-10%	-6%	·
Cc1ccc(-n2cc(S(=O)(=O)c3ccc(C)cc3)[nH]c2=O)cc1	7.1µM*	-2	4%	-4%	4
COc1ccc(/C=C/C(=O)c2ccc([N+](=O)[O-])o2)cc1OC	·	1	?	7.9µM*	·
N#C/C(=C\Nc1ccc(Cl)cn1)S(=O)(=O)c1ccccc1	16µM*	0	7%	1%	·
COc1cccc(NC(=O)CSc2nc3n[nH]c(C)c3c(=N)n2-c2cccc(OC)c2)c1	25µM*	0	4%	-25%	·
COc1cccc(S(=O)(=O)N2CCN(S(=O)(=O)c3ccc4c(c3)OCCO4)CC2)c1	·	·	·	·	2
O=C(NCc1ccccc1Cl)c1ccc2c(O)c(S(=O)(=O)c3ccccc3)c(=O)[nH]c2c1	·	·	0%	3%	·
CC(C)c1ccc(Cn2cnc3c(cnn3C(C)(C)C)c2=O)cc1	·	·	·	1%	·
Cc1cc(Cl)cc2c(N=Nc3ccccc3C(=O)O)c(O)[nH]c12	·	-2	1%	-1%	·
COc1ccc(C2Nc3cccc4cccc(c34)N2)cc1	-6%	-3	-3%	1%	·
Cc1cc(NC(=O)CSc2nc3c(cc2C#N)CCC3)no1	2.5µM*	3	-18%	-8%	·
O=C1c2cccc3c(N4CCCCC4)ccc(c23)C(=O)N1c1ccc(O)cc1	2%	13	?	7.9µM*	·
CCOc1ccc(-n2cc(-c3ccccc3)c3c(NC4CCCC4)ncnc32)cc1	·	·	2%	-2%	·
NC(=O)COc1ccccc1/C=C1/SC(=O)N(CC(=O)N2CCc3ccccc3C2)C1=O	20µM*	0	-2%	-1%	·
CCCCN(CCCC)CC(O)c1cc(Cl)cc2c1-c1ccc(Cl)cc1C2=Cc1ccc(Cl)cc1 (stereo unspecified)	·	·	·	5%	·
Nc1nc2ccc(S(=O)(=O)c3ccc4nc(N)sc4c3)cc2s1	14µM*	0	·	?	0
Cn1c(SCC(=O)N/N=C/C=C\c2ccco2)nc2ccccc21	7.1µM*	-2	0%	-5%	-3
CCOC(=O)/C(C#N)=C/C=C1/C=CC=CN1C	-3%	-1	8%	4%	·
COC(=O)c1cc(C(=O)c2ccc(C(C)(C)C)cc2)c[nH]1	1%	-4	-5%	-4%	·
CC(=O)N/C(=C/c1ccccc1)c1ccncc1	·	·	·	1%	·
CC(=O)c1cccc(NC(=O)Cn2c(=O)oc3cc(S(=O)(=O)NC4CCCC4)ccc32)c1	·	·	-13%	-3%	·
O=C(CN1C(=O)N/C(=C\c2cccn2-c2cccc(C(=O)O)c2)C1=O)Nc1ccccc1F	·	·	·	·	-4
N#Cc1ccc(CSc2ncnc3c2cnn3Cc2ccccc2)cc1	20µM*	0	-5%	3%	-2
COc1cc(/C=C/c2cncc(/C=C/c3cc(OC)c(OC)c(OC)c3)c2)cc(OC)c1OC	·	·	·	2%	·
CCn1cc(C(=O)NCCc2ccc(OC)c(OC)c2)c(=O)c2cc(S(=O)(=O)N3CCC(C)CC3)ccc21	·	·	1%	-2%	·
CCOc1ccccc1/C=C/c1onc(C)c1S(=O)(=O)N1CCC(C(=O)N2CCCCC2)CC1	·	·	4%	2%	·
